# Source: PubChem
# Shown are actives, neighbours in structure and some others; about 2.4% of the full set was active somewhere.
# NOD2-RIPK2 inh: blocks binding of human NOD2 to RIPK2. O43353. CHO BLA complementation NOD2-RIPK2, CCF4 ratio. inhibition, % at 4.98 µM. 0.38% of 360,000 active; in the data active = inhibition above about 21%;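 note: 0% = vehicle only and 100% = reference blocker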
# Target sequence (O43353 whole entry, looked up): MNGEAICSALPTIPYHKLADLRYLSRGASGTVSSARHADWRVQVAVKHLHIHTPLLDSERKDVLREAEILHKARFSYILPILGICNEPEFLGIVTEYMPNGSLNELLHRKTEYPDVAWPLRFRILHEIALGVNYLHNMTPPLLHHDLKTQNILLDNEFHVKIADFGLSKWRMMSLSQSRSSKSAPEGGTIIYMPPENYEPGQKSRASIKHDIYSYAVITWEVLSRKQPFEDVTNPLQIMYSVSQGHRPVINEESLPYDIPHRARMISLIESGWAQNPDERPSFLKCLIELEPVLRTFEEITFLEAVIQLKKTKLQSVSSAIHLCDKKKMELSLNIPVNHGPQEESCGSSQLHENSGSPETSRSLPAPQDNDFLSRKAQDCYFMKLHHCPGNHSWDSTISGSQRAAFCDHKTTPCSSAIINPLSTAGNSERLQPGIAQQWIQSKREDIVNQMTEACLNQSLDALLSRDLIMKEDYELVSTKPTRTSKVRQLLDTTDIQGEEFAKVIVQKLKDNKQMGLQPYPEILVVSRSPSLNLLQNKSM
# HSF1 activator: increases HSF-1 driven luciferase reporter signal; NIH3T3-HGL HSF-1 luciferase reporter, MG132, 8 h; 100% = twice DMSO control signal; activation, % at 9 µM; 1.7% of 300,000 active; AID 504408;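 active = mean replicate activation of at least 50% with a set share of replicates each reaching 50%; inconclusive = only one of those two conditions met; inactive = mean below 50% and too few replicates reaching it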;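 note: 0% = median of the neutral control wells and 100% = twice that signal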
# HSF1 inhib: HSF1 inhibition. NIH3T3-HGL HSE-luciferase, MG132-induced, luminescence 8 h; hits give low values. AID 2098. 0.77% of 300,000 active. activity change, negative = inhibition, % at 7.5 µM (by protocol);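 active = more than half of replicate wells show activity change below -50%, luminescence cut by over half; inconclusive = some wells, but at most half, below -50%; inactive = no replicate well below -50%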;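 note: luciferase reports HSF-1 transcriptional activity via heat shock element; 0% = median of DMSO wells and -100% = zero luminescence signal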
# TLR9-MyD88 inh: inhibitors of human TLR9-MyD88 binding; 0.21% of 340,000 active; inhibition, % at 4.98 µM; CHO BLA complementation TLR9-MyD88, CCF4 FRET ratio;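 active = inhibition above the mean over all tested compounds plus 3 SD, cut at about 21% in these data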;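 note: 0% = DMSO only wells and 100% = clavulanate BLA inhibitor control wells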
# TLR4 MyD88 comp: blocks binding of human TLR4 to MyD88; inhibition, % at 8.4 µM; 0.18% of 200,000 active; HeLa CL3-4 TLR4/MyD88 BLA complementation, FRET ratio; in the data active = inhibition above about 25%;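 note: 0% = vehicle and 100% = reference inhibitor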
# * = called active by the depositor; u = inconclusive; x = no result given.
SMILES,NOD2-RIPK2 inh,HSF1 activator,HSF1 inhib,TLR9-MyD88 inh,TLR4 MyD88 comp
CC1(C)CC(=O)C2=C(C1)OC(N)=C(C#N)C2c1ccccc1 (centres undefined),4,-61,-54*,-2,3
COc1ccccc1Cn1c(/C=C/c2ccccc2)nc2ccccc21,-11,29,12,-4,-2
CCCc1ccc2oc(C(=O)N3CCC(N4CCCC(O)C4)CC3)c(C)c2c1 (centres undefined),0,16,4,-6,x
Cc1ccc(C)c(NC(=O)CCc2nnc3ccc(NCc4ccco4)nn23)c1,7,-73,-66*,12,x
CC(C)(C)c1ccc(OCC(=O)N2CCCCCC2)c(Br)c1,5,69*,37,1,8
O=C(CSc1c2c(nc3ccc(Cl)cc13)CCCC2)NCCCN1CCOCC1,2,68*,41,4,7
COC(=O)C1(O)CC(CC(C)C)=NN1C(=O)c1ccccc1 (centres undefined),-10,148*,99,3,-12
O=C(CN1C(=O)c2ccccc2S1(=O)=O)Nc1ccccc1C(=O)NCc1ccco1,6,2,-2,-3,-15
O=C1CCCC/C1=N\Nc1ccc(C2CCCCC2)cc1,x,-59,-56*,x,x
CN(C)c1ccc(NS(=O)(=O)c2ccc(-c3csnn3)cc2)cc1,-2,-33,-35,x,x
C[C@H](CO)N1C[C@H](C)[C@@H](CN(C)S(=O)(=O)c2cn(C)cn2)OCc2cnnn2CCCC1=O,4,x,x,1,x
Cc1ccc(C2NNC(=O)C2NC(=O)c2ccccc2)cc1 (centres undefined),-2,65*,35,-7,-10
COc1ccc(Cl)cc1NC(=O)CN(C)C(=O)CCNC(=O)c1ccccc1OC,2,x,x,-7,x
Cc1ccc(CC2CC(=O)N(Cc3ccco3)C2=O)cc1 (centres undefined),-1,73*,42,6,1
Cc1sc(NC(=O)c2ccc(F)cc2)c(CN2CCCCCC2)c1C,19,56*,39,-4,0
Cc1ccc(-n2nc3c(=O)n(CC(=O)NC4CCCCC4)nc(C)c3c2C)cc1,2,-5,2,0,x
O=C(COC(=O)CC1Sc2ccccc2NC1=O)NCc1ccccc1 (centres undefined),2,-9,0,3,x
O=C(/C(=C/c1ccc(Cl)cc1)c1nc2ccccc2[nH]1)c1cccs1,1,241*,175,2,16
Cc1ccc(S/C=C\C(=O)c2ccccc2)cc1,-12,118*,85,-4,0
COCc1ccc(C(=O)N2CCCC(N3CCN(c4cccc(Cl)c4)CC3)C2)s1 (centres undefined),-17,x,x,3,x
COC(=O)[C@@]12C[C@@H](CC(=O)NCCc3ccccc3OC)C(=O)N(Cc3ccc4c(c3)OCO4)C1=CCC(C)(C)C2,5,x,x,x,x
CC1(C(=O)Nc2cccc3c2CCCC3)CCN1C(=O)Cc1ccccc1Cl (centres undefined),-6,x,x,x,x
Cc1cc(N=Nc2ccc(Cl)cc2)cc(CN2CCCC2)c1O,3,-69,-60*,-6,x
CCOC(=O)c1ccccc1NS(=O)(=O)c1cnn(CC)c1C,5,-26,0,-7,x
CCOC(=O)c1ccc(NC(=O)CCS(=O)(=O)c2ccc(Br)s2)cc1,4,117*,48,0,2
SMILES,NOD2-RIPK2 inh,HSF1 activator,HSF1 inhib,TLR9-MyD88 inh,TLR4 MyD88 comp
Cc1ccc(Cn2cccc(-c3nc4ccccc4s3)c2=O)cc1,-12,106*,53,-18,-49
CC(=C/c1ccccc1)/C=N/NC(=O)c1ccc2nc[nH]c2c1,-11,0,7,5,11
Cc1nc(C)c(-c2ccc(SCc3ccc([N+](=O)[O-])cc3)nn2)s1,-9,52*,28,-10,x
O=C(OCc1cn([C@H]2CN(Cc3cccs3)[C@@H](c3ccc(Cl)cc3)C[C@@H]2O)nn1)c1ccccc1,4,x,x,6,x
C=CCn1c(COc2ccccc2)nnc1SCc1ccc(C#N)cc1,-7,3,1,-16,-6
CCN(Cc1ccccc1)C(=O)COC(=O)[C@@H]1CCCN1C(=O)c1cccs1,-10,x,x,-7,x
Cc1ccc2c(c1)N(CC(=O)O)C(=O)CO2,-5,-83,-80*,-6,1
O=C(CSC1=NCCS1)Nc1cccc2ccccc12,0,18,17,-1,-7
CC(=O)O[C@H]1CC[C@@]2(C)C(CCC3C2CC[C@]2(C)OC(=O)CCC32)C1 (some centres undefined),-8,-3,-1,-3,-6
CCc1nnc(N/N=C/c2cc(Br)c(O)cc2O)n1N,5,57*,40,-14,x
Cc1nc2cc(NC(=O)Nc3cccc([N+](=O)[O-])c3)ccc2n1C,-4,54*,27,4,x
O=C(Cc1cccs1)N/N=C/c1ccco1,-11,-2,-8,-2,-1
CCCCCOC(=O)C1=C(C)NC(=O)NC1c1ccc([N+](=O)[O-])cc1 (centres undefined),14,63*,37,4,x
C[C@]12CC[C@@H]3c4ccc(O[C@@H]5O[C@H](C(=O)O)[C@@H](O)[C@H](O)[C@H]5O)cc4CC[C@H]3[C@@H]1C[C@@H](O)[C@@H]2O,-12,-65,-54*,-4,x
CC1(C(=O)NS(=O)(=O)Cc2ccccc2)CCN1C(=O)C1(c2ccc(Cl)cc2)CC1 (centres undefined),-3,x,x,x,x
COc1cccc(N2C(=NC(=O)COc3ccccc3)SC3CS(=O)(=O)CC32)c1 (centres undefined),-2,-11,-2,-3,x
Cc1ccc(C(=O)/C=C\C(=O)c2ccc(C)cc2)cc1,3,294*,231,-1,-8
O=C1CNC(=S)N1c1nc(-c2ccccc2)cs1,-10,52*,26,-2,7
O=C(NCc1ccc2c(c1)OCO2)OCc1ccccc1,-18,x,x,x,x
COc1cccc(-c2cc(C(=O)N3CCOCC3)no2)c1,4,61*,23,1,x
CCCc1nnc(NC(=O)CCC(=O)N2CCN(S(=O)(=O)c3ccc(F)cc3)CC2)s1,-12,-88,-86*,-5,x
COc1cccc(NC(=O)CN(C)C(C)C(=O)N2CCCC2)c1 (centres undefined),1,x,x,4,x
O=C(Nc1ccc(Cl)cc1)N1CCC(c2ccccc2)C1 (centres undefined),12,76*,58,13,16
O=C(c1cc2c(s1)-c1ccccc1OC2)N1CCN(c2ccccc2)CC1,-17,-70,-64*,4,14
O=C(NCc1ccco1)c1ccc(COc2cc(Cl)ccc2Cl)cc1,4,76*,31,8,-8
CCCCc1n[nH]c2c1/C(=N/OCC)CC(C)(C)C2,-3,-77,-74*,x,x
CCN(CC(=O)Nc1c(F)cccc1F)C(=O)c1cccc(-n2cnnn2)c1,-6,x,x,-3,x
CC(OC(=O)c1ccc2c(c1)OCCO2)C(=O)NC1CCCCC1C (centres undefined),-2,-2,2,7,x
